Bioassay records: PubChem, National Center for Advancing Translational Sciences (NCATS)
Only some compounds are listed: those with a hit (about 13% of all), similar ones and a draw of the others.
LASV entry inh: qHTS for Inhibitors of binding or entry into cells for Lassa Virus; Lassa virus pseudotype entry inhibition, cell reporter; Potency, µM (titrated, usually from 37.9 µM), inactives show top-dose activity change, negative = inhibition, actives largely listed as inhibitors; actives 1.2% (n = 300,000); AID 540256, 2011; calls by dose curve; tested in HEK293 cells; note: potency is the fitted concentration of half-maximal effect; % is set by controls: 0 for no effect and ±100 for the full control effect; nearly all actives have a fitted effect of over 50% in size
MARV entry inh: qHTS for inhibitors of binding or entry into cells for Marburg Virus. Marburg virus pseudotyped entry inhibition, cell reporter. Potency, µM (highest dose often 37.8 µM), inactives show at the highest dose activity change, negative = inhibition, hits mostly inhibitors. actives 1.8% (n = 300,000). AID 540276, 2011; calls by dose curve; tested in HEK293 cells; note: potency is the fitted concentration of half-maximal effect; % is set by controls: 0 for no effect and ±100 for the full control effect
FMDV antiviral: High Throughput Screening for Foot and Mouth Disease Virus Antivirals; FMDV antiviral cell-based qHTS; Potency, µM (doses to about 57.9 µM), without a hit: at the top dose activity change, negative = inhibition, actives largely listed as inhibitors; actives 1.2% (n = 410,000); AID 1159524, 2015; calls by dose curve; tested in HEK293T cells; note: read-out not given here; potency is the fitted concentration of half-maximal effect; % is set by controls: 0 for no effect and ±100 for the full control effect; nearly all actives have a fitted effect of over 45% in size
Shiga toxin inh: A qHTS for Small Molecule Inhibitors of Shiga Toxin | Vero cells, Shiga toxin protein synthesis inhibition reporter | inhibition, % at 38.7 µM | actives 9.2% (n = 290,000); in the data active = inhibition mostly above about 28%, no sharp cut-off; inactive = mostly below about 43%; note: 0% is about no effect
CHX counter: Cycloheximide Counterscreen for Small Molecule Inhibitors of Shiga Toxin | max response, % | cell reporter, cycloheximide protein synthesis inhibition counterscreen | AID 2314, 2010 | actives 12% (n = 300,000); in the data active = max response mostly above about 13%, no sharp cut-off; inactive = mostly below about 14%; note: read at 38.3 µM for the half of the compounds with a filed dose; 0% is about no effect
HCV inh: qHTS Assay for Inhibitors of Hepatitis C Virus (HCV). Huh7.5.1 HCVcc-Cre infection, luciferase reporter, 44 h. Potency, µM (highest dose often 41.8 µM), for inactives: at the top dose activity change, negative = inhibition, actives largely listed as inhibitors. actives 3.4% (n = 340,000); active = well fitted inhibition curve with a large enough effect; inconclusive = small, poorly fitted or top-dose-only effect, or another doubt; inactive = no such curve, though single readings can be large or run the other way; note: potency is the fitted concentration of half-maximal effect; % is set by controls: 0 for no effect and ±100 for the full control effect
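A cell-based infection assay in which seeded cells (1,000 per well) receive test compound after 4 h, are inoculated with HCVcc-Cre at approximately 0.5 moi, and are incubated 44 h before luminescence detection.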
The depositor's hits bear a star; [ ] = remark or other dose.

Screening CCOc1ccc(N2C(=O)CC(N3CCN(C(=O)c4ccco4)CC3)C2=O)cc1 (stereo unspecified) returned LASV entry inh 7%, MARV entry inh 18%[46.1 µM], FMDV antiviral 9%, Shiga toxin inh -7, CHX counter 1 and HCV inh -9%.
Screening Cc1ccc(NS(=O)(=O)c2cccc(C(=O)NCC3CCCO3)c2)cc1 (stereo unspecified) returned LASV entry inh 10µM*, MARV entry inh inconclusive, FMDV antiviral 12% and HCV inh inconclusive.
For c1csc(-c2nc3ccccc3s2)c1 the results were LASV entry inh inconclusive, MARV entry inh inconclusive, FMDV antiviral 57%, Shiga toxin inh 96*, CHX counter 56* and HCV inh 3%.
COC(=O)Cc1ccc(NC(=O)c2ccc3c(c2)C(=O)N(CC2CCCO2)C3=O)cc1 (stereo unspecified) was read as LASV entry inh 14%, MARV entry inh 10%, FMDV antiviral 28µM*, Shiga toxin inh -5, CHX counter 1 and HCV inh -1%.
`COc1cc(Cl)c(C)cc1NC(=O)COC(=O)CCc1nc2ccccc2c(=O)[nH]1` gave LASV entry inh 22%, MARV entry inh 13%[46.1 µM], FMDV antiviral -21% and HCV inh inconclusive.
For COc1ccc(Nc2cc(C)nc(N)n2)cc1 the results were FMDV antiviral 27%, Shiga toxin inh 37*, CHX counter 20* and HCV inh -22%.
For CSc1nnc2c3ccccc3c3ccccc3c2n1 the results were LASV entry inh 4%, MARV entry inh -2%, FMDV antiviral 6%, Shiga toxin inh 10, CHX counter 10 and HCV inh 5%.
Cc1cc(C)c(S(=O)(=O)N2CCN(C(=O)N(C)C)CC2)c(C)c1 was read as LASV entry inh -2%, MARV entry inh -11%, FMDV antiviral -22%, Shiga toxin inh 16, CHX counter -5 and HCV inh -8%.
Screening CS(=O)(=O)N1CCC(C(=O)Nc2cccc(C(F)(F)F)c2)CC1 returned LASV entry inh 7%, MARV entry inh -8%, FMDV antiviral -9%, Shiga toxin inh -8, CHX counter -1 and HCV inh 5%.
Screening c1ccc(-c2cn(-c3ccccc3)c3[n+]2CCCS3)cc1 returned LASV entry inh 4%, MARV entry inh inconclusive, FMDV antiviral inconclusive, Shiga toxin inh 12, CHX counter -2 and HCV inh -19%.
Screening Nc1cc(C(=O)OCC(=O)N2CCN(C(=O)COC(=O)c3ccc(Cl)c(N)c3)CC2)ccc1Cl returned LASV entry inh 2%, MARV entry inh -15%, FMDV antiviral 0% and HCV inh 13%.
`CCOC(=O)N1CCC(NC(=O)C2CCCN(Cc3nc(-c4ccc(CC)cc4)oc3C)C2)CC1` (stereo unspecified) gave LASV entry inh inconclusive, MARV entry inh inconclusive, FMDV antiviral inconclusive, Shiga toxin inh 4, CHX counter 2 and HCV inh 2.5µM*.
O=C(Nc1ccon1)c1cc(-c2ccccc2)nc2ccccc12 was read as LASV entry inh -3%, MARV entry inh 8%, FMDV antiviral inconclusive, Shiga toxin inh 16, CHX counter -3 and HCV inh -7%.
`CCOc1ccc(N/N=C(/C#N)C(N)=O)cc1` gave LASV entry inh 25%, MARV entry inh 20%, FMDV antiviral 48%, Shiga toxin inh 46*, CHX counter 31* and HCV inh 21%.
Screening COCC(=O)Nc1cc(C(=O)Nc2ccccc2)ccc1Cl returned Shiga toxin inh 107* and CHX counter 36*.
For O=C(/C=C/c1ccc(O)c(O)c1)c1ccc(O)cc1O the results were Shiga toxin inh 35* and CHX counter 10*.
For CC(=O)c1ccc(S(=O)(=O)NCCC(=O)OC(C)C(=O)Nc2ccc(F)cc2)cc1 (stereo unspecified) the results were LASV entry inh -29%, MARV entry inh -13%[46.1 µM], FMDV antiviral -21% and HCV inh 6%.
